# Experimental data from ChEMBL document CHEMBL4513146, “CO-ADD screening of Karazin Kharkiv National University (Ukraine) compounds”.
# Entries with a potency or affinity are not part of this list.
# Tests used:
# Staphylococcus aureus = details: Concentration 32 ug.mL-1;; ASSAY_TEST Inhibition of Bacterial Growth; detection method Absorption (OD600); MEDIA CAMHB; plate type 384well; NBS; CORNING #3640; time 18 hr
# Escherichia coli = details: Concentration 32 ug.mL-1;; ASSAY_TEST Inhibition of Bacterial Growth; detection method Absorption (OD600); MEDIA CAMHB; plate type 384well; NBS; CORNING #3640; time 18 hr
SMILES,Inhibition (Staphylococcus aureus),Inhibition (Escherichia coli)
COc1ccccc1NC(=O)CSc1nnc2c(=O)n(-c3ccc(C)c(C)c3)ccn12,0.64%,-7.52%
COc1ccc(CNC(=O)Cn2nc3c4cc(-c5ccc(Cl)cc5)nn4ccn3c2=O)cc1,6.34%,4.2%
COc1cccc(Oc2nccn3c(=O)n(CC(=O)Nc4ccc5c(c4)OCO5)nc23)c1,9.63%,-4.07%
Cc1ccc(-c2cc3c4nn(CC(=O)Nc5ccccc5Br)c(=O)n4ccn3n2)cc1C,9.34%,-2.39%
COC(=O)c1cccc(NC(=O)Cn2nc3ccc(-c4ccc(C)c(C)c4)nn3c2=O)c1,2.69%,-10.93%
COc1ccc(N2CCN(C(=O)Cn3nc4ccc(S(=O)(=O)C(C)(C)C)nn4c3=O)CC2)cc1,12.76%,0.99%
COc1ccc(NC(=O)Cn2c(=O)c3nnc(C)n3c3ccccc32)cc1Cl,14.24%,3.26%
Cc1cc(C)cc(N(Cc2cc(F)cc(F)c2)S(=O)(=O)c2cccn3c(C)nnc23)c1,9.54%,-1.86%
COCCCNC(=O)CSc1nnc2c(=O)n(Cc3ccccc3)ccn12,7.01%,-1.7%
COc1ccc2[nH]cc(C(=O)CSc3nnc4c(=O)n(-c5ccc(F)cc5)ccn34)c2c1,14.61%,-2.83%
CC(C)CCNC(=O)Cn1nc2n(CC(C)C)c(=O)c3sccc3n2c1=O,4.95%,-1.56%
Cc1cc2nn(CC(=O)Nc3ccc(F)cc3F)c(=O)n2c(Nc2ccc(C)c(F)c2)n1,8.31%,-0.48%
